From PubChem BioAssay AID1822 (The Scripps Research Institute Molecular Screening Center, 2009)
Hit rate of the full screen: of about 290,000 compounds, about 3,500 (1.2%) were called active.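 How the source made its calls: active means inhibition above the campaign mean inhibition over all tested compounds plus 3 SD (cut at about 28% in these data); inactive means the rest.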 The sample as a whole holds a higher share of actives than the screen did.

Each compound was assayed on M18 aspartyl aminopeptidase (Plasmodium falciparum 3D7) (assay: inhibition of P. falciparum M18 aminopeptidase – biochemical, QFRET, recombinant enzyme, primary screen (AID 1822;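 further: 0% = plate median of test compound wells and 100% = 2 mM ZnCl2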)). Details: recombinant PfM18AAP, H-Glu-NHMec fluorogenic cleavage; at 7.35 µM; active compounds read high.
For `O=C(COc1ccccc1Cl)N1CCCCCCC1`, the inhibition was 5.5% (inactive). With `CCOC(=O)CSc1nnc(NC(=O)C2CC(=O)N(c3ccc(F)cc3)C2)s1` (stereo unspecified) the inhibition was -0.3% (inactive). With `CCCCN(CCCC)CCNC(=O)CN1C(=O)COc2ccc(S(=O)(=O)N3CCOCC3)cc21` the inhibition was 7.53% (inactive). For `CN(C)CCCN(C(=O)COc1ccccc1)c1nc2c(Cl)cccc2s1`, the inhibition was -2.07% (inactive). In the case of `COc1ccc(/C=N/Nc2nc3ccccc3o2)cc1OC`, the inhibition is reported as 56.5% (active). In the case of `CCn1c2ccc(F)cc2c2nnc(SCCN3CCOCC3)nc21`, the inhibition is reported as 10.1% (inactive). For `O=C(NCCN1CCOC1=O)C1CCC(=O)N(CCc2ccc(Cl)cc2)C1` (stereo unspecified), the inhibition was -13.3% (inactive). `C#CCOc1ccc(/C=C2/C(=O)NN(c3ccccc3)C2=O)cc1OC` was tested, and the inhibition was 22% (inactive). For `COc1ccccc1Cc1nc(-c2ccc(C)cc2)no1`, the inhibition was 0.56% (inactive). In the case of `O=S(=O)(Nc1ccccc1Br)c1cccs1`, the inhibition is reported as -3.63% (inactive). For `O=C(CSC1=NCCS1)Nc1nc(-c2ccccc2)cs1`, the inhibition was 4.17% (inactive). `Cc1cc(OC(=O)c2ccccc2Cl)ccc1N1C(=O)CCC1=O` was tested, and the inhibition was 3.74% (inactive). `CC(=O)NC(CC(=O)O)c1ccc(F)cc1` (stereo unspecified) was tested, and the inhibition was 4.92% (inactive). With `CC(C)c1ccc(NC(=S)NC2CC3C=CC2C3)cc1` (stereo unspecified) the inhibition was -6.48% (inactive). `CC(=O)c1cccc(NC(=O)C2COc3ccccc3O2)c1` (stereo unspecified) was tested, and the inhibition was -8.5% (inactive). In the case of `O=C(Nc1ccccc1Cl)Nc1cccc2cccnc12`, the inhibition is reported as 6.47% (inactive). For `NC(=O)c1c(NC(=O)c2ccccc2)sc2c1CCCC2`, the inhibition was 1.26% (inactive). `O=C(CN1C(=O)CSC1=O)N1CCCC(Nc2ccc(F)cc2)C1` (stereo unspecified) was tested, and the inhibition was -12.5% (inactive). For `CCOC(=O)c1ccc(NC(=S)N2CCN(c3ccccn3)CC2)cc1`, the inhibition was 0.52% (inactive). In the case of `COc1ccc(S(=O)(=O)N2CCC(C(=O)NCCC(=O)NCc3cccc(OC)c3)CC2)cc1`, the inhibition is reported as -4.58% (inactive). For `Cc1cc(-c2ccc(/C=N/n3cnnc3)o2)c([N+](=O)[O-])cc1C`, the inhibition was 44.5% (active). For `Cc1c(OC(C)C(=O)NCC2CCC(C(=O)O)CC2)ccc2c1oc(=O)c1ccccc12` (stereo unspecified), the inhibition was 5.1% (inactive). For `COc1ccc(OC)c2sc(NC(=O)C3COc4ccccc4O3)nc12` (stereo unspecified), the inhibition was -7.49% (inactive). With `CC(=O)N1c2ccc(S(=O)(=O)N3CCC(C(=O)N4CCN(c5ccccc5)CC4)CC3)cc2CC1C` (stereo unspecified) the inhibition was 5.96% (inactive). `COc1ccccc1NC(=O)c1ccc2nc(N3C(=O)CCC3=O)sc2c1` was tested, and the inhibition was -4.36% (inactive). `COc1ccc(OCc2nnc3n2N=C(c2ccccc2)C(CC(=O)O)S3)cc1` (stereo unspecified) was tested, and the inhibition was 33.1% (active). `O=C(CSc1ncn[nH]1)Nc1nsc(-c2ccccc2)n1` was tested, and the inhibition was 34.3% (active). With `CCN(CC)S(=O)(=O)c1cc([N+](=O)[O-])ccc1N=Nc1c(O)n(C)c2ccccc12` the inhibition was -3.78% (inactive). For `O=C1CCCCN1CCCC(=O)N1CCCC(Nc2ccc(F)cc2)C1` (stereo unspecified), the inhibition was 33.9% (active). In the case of `COc1ccc(Cl)cc1NC(=O)CCS(=O)(=O)c1ccc(Br)cc1`, the inhibition is reported as -8.04% (inactive). `O=C(c1ccc(Cl)c(S(=O)(=O)N2CCCCC2)c1)N1CCCCCC1` was tested, and the inhibition was -4.84% (inactive). `CC(=O)Nc1ccc(NC(=O)CC2CCCC2)cc1` was tested, and the inhibition was -1.31% (inactive). For `O=C(CSc1nc(-c2ccccc2)cs1)Nc1cccc([N+](=O)[O-])c1`, the inhibition was 1.5% (inactive). In the case of `COc1ccc(OC)c(/C=N/NC(=O)CSc2nnc(C)n2-c2ccccc2)c1`, the inhibition is reported as -0.06% (inactive). With `Cc1ccnc(NC(=O)C2CCN(S(=O)(=O)c3c(C)c(C)cc(C)c3C)CC2)c1` the inhibition was 3.42% (inactive). In the case of `O=C(O)CCn1c(Cc2ccccc2)nc2ccccc21`, the inhibition is reported as -1.96% (inactive). `O=C1c2ccccc2C(=O)N1CCOc1ccc(F)cc1` was tested, and the inhibition was -6.45% (inactive). For `CCc1ccc(C(=O)COC(=O)c2ccco2)cc1`, the inhibition was 1.62% (inactive). With `CC(=O)Nc1ccc(Nc2c3ccccc3nc3ccccc23)cc1` the inhibition was 4.35% (inactive). With `Cc1cc(=O)oc2c(C)c(OC(C)C(=O)NC3CCN(Cc4ccccc4)CC3)ccc12` (stereo unspecified) the inhibition was -1.22% (inactive). For `C/C(=N\Nc1cccc(C(=O)O)c1)c1ccc2c(c1)Nc1ccccc1S2`, the inhibition was 28.6% (active). In the case of `COc1ccc(N2CCN(C(=O)CN3C(=O)COc4ccccc43)CC2)cc1`, the inhibition is reported as -6.46% (inactive). With `S=c1[nH]nc2c3c4c(sc3ncn12)CCCC4` the inhibition was 38.3% (active). With `Cc1ccc(C)c(NC(=O)CCC(=O)N/N=C2/CC(=O)CC(C)(C)C2)c1` the inhibition was -1.68% (inactive). With `O=C(N/N=C/c1c[nH]c2ccccc12)c1ccccc1O` the inhibition was 9.89% (inactive). With `O=C(Nc1cccc([N+](=O)[O-])c1)Nc1ccc(Cl)cn1` the inhibition was -7.59% (inactive). `Cc1cccc([C@@H]2[C@@H]3C(=O)N(C)C(=O)[C@@H]3[C@@H]3C(=O)Nc4ccccc4C(=O)N23)c1` was tested, and the inhibition was -3.83% (inactive). `COC(=O)c1ccc(CN2C(=O)NC(c3ccccc3)(c3ccccc3)C2=O)o1` was tested, and the inhibition was 0.97% (inactive). With `Cc1ccc(Cl)cc1-c1ccc(/C=N/n2cnnc2)o1` the inhibition was 32.8% (active). With `COc1ccc(NC(=O)COc2ccc(C(=O)c3ccc(F)cc3)cc2)cc1S(N)(=O)=O` the inhibition was -0.83% (inactive). `COc1cc(NC(=S)N2CCCC(C)C2)c(OC)cc1Cl` (stereo unspecified) was tested, and the inhibition was 33.9% (active). For `CSc1nnc(NC(=O)c2nc(S(=O)(=O)Cc3ccc(C)cc3)ncc2Cl)s1`, the inhibition was -15.5% (inactive). In the case of `COc1ccc(CNC(=O)CN(C(=O)c2csnn2)c2cnc3ccccc3c2)cc1`, the inhibition is reported as 3.77% (inactive). For `CCOC(=O)C1(Cc2cccc(OC)c2)CCCN(C(=O)CCSC)C1` (stereo unspecified), the inhibition was -2.88% (inactive). For `Cc1ccc(-n2c(C)cc(/C=C(\C#N)C(=O)NCC3CCCO3)c2C)cc1` (stereo unspecified), the inhibition was -10.2% (inactive). With `COC(=O)c1c(NC(=O)CCCC(=O)O)sc2c1CCCCC2` the inhibition was 29.6% (active). For `O=C(OCc1ccc([N+](=O)[O-])cc1)C1CC(=O)N(Cc2ccccc2Cl)C1` (stereo unspecified), the inhibition was -11.3% (inactive). With `COc1ccccc1N1CCN(/N=C/c2ccc(O)cc2O)CC1` the inhibition was 9.99% (inactive). For `COc1cc(SC#N)ccc1N=Cc1c(C)[nH]n(-c2ccc(C)cc2)c1=O`, the inhibition was -5.1% (inactive). For `Cc1ccc(N2C(=O)C3C4C=CC(CC4)C3C2=O)cc1Br` (stereo unspecified), the inhibition was -1.4% (inactive). `CC1CCN(C(=O)C2CCN(S(=O)(=O)N3CCC4(CC3)OCCO4)CC2)CC1` was tested, and the inhibition was -6.53% (inactive). In the case of `CCCCN1C(=O)C(C)=C(C)C1OCCc1ccc(OC)c(OC)c1` (stereo unspecified), the inhibition is reported as -8.94% (inactive). With `COc1ccc(OC)c(/C(C)=N\NC(=O)c2cc3cc(Cl)ccc3n2C)c1` the inhibition was 3.86% (inactive). In the case of `COc1cccc(CN2CCN(Cc3ccc4cccc(F)c4n3)CC2CCO)c1` (stereo unspecified), the inhibition is reported as 2.05% (inactive). For `COc1cc(CN2CCCN(C)CC2)c([N+](=O)[O-])cc1OC`, the inhibition was 13.4% (inactive). For `COC(=O)C1CCN(C(=O)c2ccc3oc(Cc4ccc(Cl)cc4)nc3c2)CC1`, the inhibition was 6.38% (inactive). In the case of `Cc1onc(C(=O)NN)c1-c1csc(COc2ccccc2)n1`, the inhibition is reported as -8.62% (inactive). For `Cc1ccc(NC(=O)Nc2cccc(C(F)(F)F)c2)nc1`, the inhibition was -4.58% (inactive). `COc1ccc(/C(O)=C2\C(=O)C(=O)N(Cc3ccco3)C2c2ccc(OC)cc2OC)cc1` (stereo unspecified) was tested, and the inhibition was 8.22% (inactive). `COc1ccccc1CNS(=O)(=O)CC12CCC(CC1=O)C2(C)C` (stereo unspecified) was tested, and the inhibition was 6.59% (inactive). With `COc1ccc(-c2csc(Nc3ccc(O)cc3)n2)cc1` the inhibition was 28.1% (active). With `Cc1cc(C(=O)N/N=C/c2ccc(O)c([N+](=O)[O-])c2)c(C)n1-c1ccc(F)cc1` the inhibition was 1.56% (inactive). With `CC1CCC2(CC1)NC(=O)N(Cc1nnc(-c3cccs3)o1)C2=O` (stereo unspecified) the inhibition was -3.12% (inactive). In the case of `Cc1cc(C)nc(NNC2=CC(=O)CC(C)(C)C2)n1`, the inhibition is reported as 42.9% (active). With `O=C(O)c1ccccc1-c1ccccc1C(=O)Nc1ccccc1Br` the inhibition was -9.93% (inactive). In the case of `Cc1c(CC(=O)N2CCN(C(=O)C3COc4ccccc4O3)CC2)c(=O)oc2c(O)c(O)ccc12` (stereo unspecified), the inhibition is reported as 56.5% (active). `Cn1cccc1C(=O)N1CCc2ccccc2C1` was tested, and the inhibition was -5% (inactive). In the case of `CCN(CC)S(=O)(=O)c1cc([N+](=O)[O-])ccc1NNC(=O)Nc1ccccc1`, the inhibition is reported as 48.1% (active). `Oc1ccc(/C=N/NC2=NCCCCC2)c(O)c1` was tested, and the inhibition was 40.1% (active). `CCCC(C)NC(=O)C1CCN(C(=O)C2CC(=O)N(c3ccc(C)cc3)C2)CC1` (stereo unspecified) was tested, and the inhibition was -1.18% (inactive). `COc1ccc(C(=O)NCc2nnc(SCC(=O)NC3=NCCS3)n2C)cc1` was tested, and the inhibition was -2.4% (inactive). In the case of `Cc1ccc(Sc2cc(N3CCOCC3)nc(-c3ccccc3)n2)cc1`, the inhibition is reported as 28.3% (active). For `S=C(c1ccccc1)N1CCCC1`, the inhibition was -1.81% (inactive). `Cc1ccc(NNC(=O)c2cccs2)cc1Cl` was tested, and the inhibition was 28.9% (active). For `O=C(Cc1ccccc1)Nc1c(C(=O)N2CCCCCC2)cnn1-c1ccccc1`, the inhibition was 5.1% (inactive). In the case of `CN(C)[C@@H]1C(=O)C(C(N)=O)=C(O)[C@@]2(O)C(=O)C3=C(O)c4c(O)ccc(Cl)c4[C@@H](O)[C@H]3C[C@@H]12`, the inhibition is reported as 37% (active). With `COc1cc(Cl)ccc1OCc1cc(C(=O)N2CC[C@@H]3CCCC[C@H]3C2)no1` the inhibition was -8.61% (inactive). In the case of `Cc1nc2ccc(S(=O)(=O)NC(C(=O)N3CCCCCC3)C(C)C)cc2s1` (stereo unspecified), the inhibition is reported as -0.39% (inactive). `COc1ccc(CCNC(=O)CN2C(=O)COc3ccc(S(=O)(=O)N4CCCC4)cc32)cc1OC` was tested, and the inhibition was 0.73% (inactive). `CCC(CC)c1nnc(NC(=O)C2CCN(C(=O)c3ccco3)CC2)s1` was tested, and the inhibition was 31.2% (active). `CCN1/C(=C/C(=S)Nc2ccccc2)Sc2ccccc21` was tested, and the inhibition was 46.3% (active). In the case of `O=C(NC(=S)Nc1ccc(S(=O)(=O)N2CCOCC2)cc1)c1ccccc1[N+](=O)[O-]`, the inhibition is reported as 2.44% (inactive). In the case of `Cc1cc2ccccc2n1CCC(=O)O`, the inhibition is reported as 10.5% (inactive). For `O=C(CN(Cc1ccccc1)C(=O)CCC(=O)Nc1ccccn1)NCCc1ccccc1`, the inhibition was 0.21% (inactive). `COCCCNC(=O)C1CC(=O)N(CCc2ccc(F)cc2)C1` (stereo unspecified) was tested, and the inhibition was 2.65% (inactive). In the case of `Oc1ccc(-c2csc(Nc3cccnc3)n2)cc1`, the inhibition is reported as 55.7% (active). In the case of `Cc1ccc(-c2noc(CN3CCN(Cc4ccccc4)CC3)n2)cc1`, the inhibition is reported as -2.79% (inactive). `O=C(Nc1ccc2sc3ccccc3c(=O)c2c1)c1ccccc1Cl` was tested, and the inhibition was 3.74% (inactive). For `CS(=O)(=O)N(CC(=O)N1CCCCCC1)c1cccc(Cl)c1Cl`, the inhibition was -10.9% (inactive). In the case of `O=C(Nc1cccnc1)c1cc(Cl)ccc1Cl`, the inhibition is reported as -0.24% (inactive). In the case of `CC1CC(C)CN(CCCNC(=O)c2csc3c2CCCCC3)C1` (stereo unspecified), the inhibition is reported as -10.4% (inactive).
